Counter-ions that a name gives are not always drawn.
Experiments:
Test in all cases: Euclidean distance of Cell Painting phenotypic profile (signed KS, 77 features) to DMSO centroid (dimensionless distance); higher = stronger phenotypic change vs DMSO (phenoactivity)
Details in all cases: 48 h; 5 or 10 uM (library dependent)
786-O = test system: 786-O
Outline: (§1)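 Harmony extracted 77 features from 20X confocal images (9 fields/well) of stained cells, scoring each as a signed Kolmogorov-Smirnov statistic against same-plate vehicle wells. The cells, five cancer lines and a healthy fibroblast line, had received library compounds for 48 h at 10 or 5 uM depending on library, with 0.1% DMSO final. Phenoactivity is the Euclidean distance from each plate-position-corrected, correlation-weighted, top-dose replicate-averaged profile to the median vehicle profile.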

A549 = test system: A549
Outline: as §1

DU145 = test system: DU145
Outline: as §1

FB = test system: FB
Outline: as §1

HEPG2 = test system: HEPG2
Outline: as §1

OVCAR4 = test system: OVCAR4
Outline: as §1

SMILES	Euclidean distance (786-O)	Euclidean distance (A549)	Euclidean distance (DU145)	Euclidean distance (FB)	Euclidean distance (HEPG2)	Euclidean distance (OVCAR4)
CC(C)=CCOc1c2occc2cc2ccc(=O)oc12 [Imperatorin]	1.11	0.594	0.803	0.939	0.503	1.32
CC(O)(CS(=O)(=O)c1ccc(F)cc1)C(=O)Nc1ccc(C#N)c(C(F)(F)F)c1 (centres undefined) [Bicalutamide]	1.1	1.04	0.992	1.28	0.832	1.65
Cc1ccc(/N=C/N(C)/C=N/c2ccc(C)cc2C)c(C)c1 [Amitraz]	0.966	0.885	0.902	0.718	0.47	0.684
CN[C@@H]1[C@@H](O)[C@@H](O[C@@H]2[C@@H](O)[C@H](O[C@H]3O[C@H]([C@@H](C)O)[C@@H](O)[C@H](O)[C@H]3N)[C@@H](N)C[C@H]2N)OC[C@]1(C)O [Geneticin (G418 Sulfate)]	1.73	0.917	1.4	1.24	1.23	1.53
O=C/C=C/c1ccccc1 [Cinnamaldehyde]	1	0.658	0.988	0.954	1.14	0.848
C=C(C)[C@H]1Cc2c(ccc3c2O[C@@H]2COc4cc(OC)c(OC)cc4[C@@H]2C3=O)O1 [Rotenone (Barbasco)]	2.48	2.97	3.54	2.77	2.94	2.89
Oc1cccc2cccnc12 [8-Hydroxyquinoline]	4.55	1.4	2.11	6.09	1.99	1.56
CN1[C@@H]2CC[C@H]1C[C@@H](OC(=O)C(CO)c1ccccc1)C2 (some centres undefined) [Atropine sulfate]	0.994	0.9	0.824	0.898	0.473	1.38
O=C(O)CCCc1ccc(N(CCCl)CCCl)cc1 [Chloroambucil]	2.21	1.7	0.964	1.7	0.893	1.49
C=CCN1C[C@H](C(=O)N(CCCN(C)C)C(=O)NCC)C[C@@H]2c3cccc4[nH]cc(c34)C[C@H]21 [Cabergoline]	1.45	0.993	1.12	1.34	0.928	1.3
CC[C@H](C)[C@H]1O[C@]2(C=C[C@@H]1C)C[C@@H]1C[C@@H](C/C=C(\C)[C@@H](O[C@H]3C[C@H](OC)[C@@H](O[C@H]4C[C@H](OC)[C@@H](O)[C@H](C)O4)[C@H](C)O3)[C@@H](C)/C=C/C=C3\CO[C@@H]4[C@H](O)C(C)=C[C@@H](C(=O)O1)[C@]34O)O2.CO[C@H]1C[C@H](O[C@H]2[C@H](C)O[C@@H](O[C@@H]3/C(C)=C/C[C@@H]4C[C@@H](C[C@]5(C=C[C@H](C)[C@@H](C(C)C)O5)O4)OC(=O)[C@@H]4C=C(C)[C@@H](O)[C@H]5OC/C(=C\C=C\[C@@H]3C)[C@]54O)C[C@@H]2OC)O[C@@H](C)[C@@H]1O [Avermectin B1]	1.43	2.77	1.59	1.1	1.38	1.76
COc1cc2c(cc1OC)C1CC(=O)C(CC(C)C)CN1CC2 (centres undefined) [Tetrabenazine (Xenazine)]	0.961	1.86	0.948	1.12	1.74	1.45
Cc1ncc(CNC(=O)N(CCCl)N=O)c(N)n1 [Nimustine Hydrochloride]	1.62	0.894	0.692	0.831	0.722	0.918
c1cc2c(cc1[C@H]1OC[C@H]3[C@@H]1CO[C@@H]3c1ccc3c(c1)OCO3)OCO2 [Sesamin]	1.03	0.791	0.678	1.13	2.07	1.1
CNC1CC(N)C(O)C(OC2OC(CO)C(O)C3OC4(OC(C(N)CO)C(O)C(O)C4O)OC23)C1O (centres undefined) [Hygromycin B]	1.63	1.19	1.02	2.53	1.3	1.24
CC(=O)Nc1ccc(Cc2ccc(NC(C)=O)cc2)cc1	1.08	2.27	0.674	0.9	0.667	1.25
CC(C)[C@]12O[C@H]1[C@@H]1O[C@]13[C@]1(O[C@H]1C[C@H]1C4=C(CC[C@@]13C)C(=O)OC4)[C@@H]2O [Triptolide (PG490)]	3.96	3.27	3.16	4.12	2.73	3.81
O=C(O)CNC(=O)C1C(=O)N(C2CCCCC2)C(=O)N(C2CCCCC2)C1=O	1.18	0.61	1.4	1.16	1.1	0.706
CCC1(c2cccc(O)c2)CCCCN(C)C1 (centres undefined) [Meptazinol HCl]	1.46	1.09	0.6	0.726	0.404	0.921
CCCCCCC(=O)O[C@H]1CC[C@H]2[C@@H]3CCC4=CC(=O)CC[C@]4(C)[C@H]3CC[C@]12C [Testosterone Enanthate]	0.918	0.756	0.828	0.666	0.553	1.49
Cc1cc(C2=NOC(c3cc(Cl)cc(Cl)c3)(C(F)(F)F)C2)ccc1C(=O)NCC(=O)NCC(F)(F)F (centres undefined) [Fluralaner]	1.38	1.29	1.17	1.44	0.786	1.36
O=c1ccc2ccc3occc3c2o1 [Isopsoralen]	1.25	0.993	0.786	1.02	0.495	1.1
COc1ccc2c3c([nH]c2c1)C(C)=NCC3 [Harmaline]	1.25	0.845	1.34	1.09	0.398	1.37
CC(C)(C)c1cc(C=C(C#N)C#N)cc(Br)c1O	1.41	1.74	0.863	1.1	1.39	1.52
CCC(=O)O[C@H]1CC[C@H]2[C@@H]3CC[C@H]4CC(=O)[C@H](C)C[C@]4(C)[C@H]3CC[C@]12C [Drostanolone Propionate]	0.791	1.02	0.706	0.585	1.34	0.745

SMILES	Euclidean distance (786-O)	Euclidean distance (A549)	Euclidean distance (DU145)	Euclidean distance (FB)	Euclidean distance (HEPG2)	Euclidean distance (OVCAR4)
O=[N+]([O-])c1ncc[nH]1 [Azomycin]	1.03	1.17	1.36	1.09	1.54	0.81
CCOc1ccccc1-n1c(C(C)N2CCN(C(=O)COc3ccc(Cl)cc3)CC2)nc2ccccc2c1=O (centres undefined) [Erastin]	3.85	1.31	1.34	3.12	1.68	2.13
CC1(C)C(C=C(Cl)Cl)C1C(=O)OCc1cccc(Oc2ccccc2)c1 (centres undefined) [Permethrin]	1.12	0.946	1.16	0.816	0.999	1.43
CN1C[C@H](C(=O)N[C@]2(C)O[C@@]3(O)[C@@H]4CCCN4C(=O)[C@H](Cc4ccccc4)N3C2=O)C[C@@H]2c3cccc4[nH]cc(c34)C[C@H]21 [Dihydroergotamine Mesylate]	1.1	1.93	0.862	1.05	1.1	1.25
CNCC(O)c1ccc(O)cc1 (centres undefined) [Synephrine HCl]	0.581	0.451	0.914	0.485	0.371	1.27
CCC1(C)CC(=O)NC(=O)C1 [Bemegride]	0.845	0.616	0.948	0.603	0.381	0.793
Cc1sc2c(c1C)C(c1ccc(Cl)cc1)=N[C@@H](CC(=O)Nc1ccc(O)cc1)c1nnc(C)n1-2	2.95	2.08	2.15	4.11	1.91	1.77
Oc1cc(Cl)ccc1Oc1ccc(Cl)cc1Cl [Triclosan]	0.695	0.668	0.877	1.15	0.546	1.07
OC(c1ccccc1)(c1ccccc1)C1CCNCC1 [Azacyclonol]	2.95	2.91	3.75	3.06	2.31	3.18
NCC(O)c1ccc(O)cc1 (centres undefined) [(+.-)-Octopamine HCl]	1.71	0.639	0.896	0.934	0.45	1.03
C[C@]12CC[C@H](O)C[C@H]1CC[C@@H]1[C@@H]2C[C@@H](O)[C@]2(C)[C@@H](C3=CC(=O)OC3)CC[C@]12O [Digoxigenin]	6.59	5.09	7.21	3.92	3.09	5.51
COC1=C[C@@H]2[C@@H]3Cc4ccc(OC)c(O)c4[C@]2(CCN3C)CC1=O [Sinomenine hydrochloride]	0.472	0.883	1.1	1.15	0.751	0.824
COCC1(CO)C(=O)C2CCN1CC2 (centres undefined)	3.17	3.25	4.09	3.41	2.42	2.18
CC(NC(C)(C)C)C(=O)c1cccc(Cl)c1 (centres undefined) [Amfebutamone (Bupropion) HCl]	1.39	0.604	0.844	0.936	0.484	1.02
COc1ccc(C(=O)O)cc1OC [Veratric acid]	0.978	0.85	1.2	0.896	1.05	0.931
CC[C@H]1[C@@H]2C[C@H]3[C@@H]4N(C)c5ccccc5[C@]45C[C@@H]([C@@H]2[C@H]5O)N3[C@@H]1O [Ajmaline]	1.39	0.849	1.04	0.914	0.486	1.05
NCCc1c[nH]c2ccc(O)cc12 [Serotonin HCl]	1.02	0.797	1.01	1.12	0.38	1.71
C[C@]12CCC(=O)C(O)=C1CC[C@@H]1[C@@H]2CC[C@]2(C)C(=O)CC[C@@H]12 [Formestane]	1.02	0.913		1.08	0.763	0.703
CC(C)C(Br)C(=O)NC(N)=O (centres undefined) [Bromisoval]	1.54	0.435	2.15	0.988	0.659	0.646
C[S+]([O-])CCCCN=C=S (centres undefined) [sulforaphane]	1.73	1.68	1.89	2.33	2.6	1.58
COc1ccc(C(CN(C)C)C2(O)CCCCC2)cc1 (centres undefined) [Venlafaxine]	0.992	0.49		0.691	0.558	1.02
CCN1C[C@]2(OC(=O)c3ccccc3NC(C)=O)CC[C@H](OC)[C@@]34[C@@H]2C[C@@H]([C@@H]13)[C@@]1(O)C[C@H](OC)[C@H]2C[C@@H]4[C@]1(O)[C@H]2OC [Lappaconitine]	0.914	0.59		1.1	0.579	1.35
C=CC[C@]1(O)CC[C@H]2[C@@H]3CCC4=CC(=O)CCC4=C3C=C[C@@]21C [Altrenogest]	1.11	2.59		1.16	0.983	1.02
COc1cc(C)[nH]c(=O)c1CNC(=O)c1c(C)n([C@H](C)C2CCN(CC(F)(F)F)CC2)c2ccccc12	1.35	1.09		1.42	0.588	0.987
